An excerpt weighted towards active compounds, which were near 11% of everything screened.
ALDH1A1 block: blocks purified human ALDH1A1 activity. P00352. Purified ALDH1A1, NADH fluorescence, propionaldehyde substrate. Potency, µM (top dose mostly 75.3 µM), for the others: at the highest dose activity, negative = inhibition, most hits filed as inhibitors. 220,000 tested, 7.3% active;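 note: potency is the fitted concentration of half-maximal effect; plate controls were no enzyme wells and a reference inhibitor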
IMPase cell inh: membrane-permeable compound that blocks inositol monophosphatase. 120,000 tested, under 10 active. inhibition (IP1 accumulation), % at 46.1 µM. CHO-M1 cells, IP1 accumulation, HTRF TR-FRET ratio; active = well fitted curve in the direction sought with a large enough effect in the signal ratio, not every such curve was filed as active; inconclusive = small, poorly fitted or top-dose-only effect, or a change in a side signal; inactive = no such curve, though single readings can be large or run the other way; the % refers to the signal ratio;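 note: cells stimulated with carbachol in lithium chloride buffer; plate controls were DMSO basal wells for no effect and reference inhibitor wells for full effect; higher means more IMPase inhibition seen as more IP1 and lower FRET ratio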
Target sequence (P97697 whole entry, looked up): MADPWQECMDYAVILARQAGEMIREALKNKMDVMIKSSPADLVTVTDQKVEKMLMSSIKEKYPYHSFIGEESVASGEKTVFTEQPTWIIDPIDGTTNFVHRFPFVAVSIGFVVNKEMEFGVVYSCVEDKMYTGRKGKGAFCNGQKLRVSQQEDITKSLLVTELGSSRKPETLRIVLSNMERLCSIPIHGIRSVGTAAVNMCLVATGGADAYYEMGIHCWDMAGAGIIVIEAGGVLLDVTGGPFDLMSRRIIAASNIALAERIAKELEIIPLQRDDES
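The IP-One HTRF competitive assay in carbachol-stimulated CHO-M1 cells quantifies cellular IP1. Compounds spanned up to 46 uM final, and activity is expressed as AC50 from concentration-response fits of the ratio and donor data.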
12-hLO inh: 12-hLO (ALOX12) enzyme inhibition; 150,000 tested, 0.12% active; Potency, µM (highest dose often 57.1 µM), for inactives: top-dose activity change, negative = inhibition, hits mostly inhibitors; P18054; purified 12-hLO, xylenol orange hydroperoxide absorbance; active = well fitted curve in the direction sought with a large enough effect; inconclusive = small, poorly fitted or top-dose-only effect, or another doubt; inactive = no such curve, though single readings can be large; an effect the other way counts as inactive or inconclusive; note: potency is the fitted concentration of half-maximal effect; nearly all actives have a fitted effect of over 55% in size
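Hydroperoxide formation by human 12-lipoxygenase from 40 uM arachidonic acid was followed colorimetrically via ferric-xylenol orange complex, using the 573/405 nm absorbance ratio. Enzyme concentration was 150 nM, with 30 min reaction at room temperature.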
PNC inhibitor: blocks assembly of the perinucleolar compartment; 140,000 tested, 3.1% active; PC3M PTB-GFP, PNC prevalence imaging, 16 h; active compounds read low; activity change (PNC), negative = inhibition, % at 10 µM; AID 2417;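 active = readout at or below -70, meaning at least 70% loss of cells showing the perinucleolar compartment, a nuclear body marking cancer cells; inconclusive = readout between -30 and a set limit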;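 note: plate controls were DMSO wells for no effect and camptothecin positive control wells for full effect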
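Read-out is percentage of cells bearing a perinucleolar compartment, from automated 20x imaging of fixed, Hoechst-stained PC3M PTB-GFP cells. Cells were seeded 4 h, then exposed 16 h to compound (23 nl of library stock) in duplicate plates.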
HPGD inh: blocks human HPGD enzyme activity | P15428 | purified HPGD, NADH fluorescence kinetic, PGE2 substrate | Potency, µM, without a hit: at the highest dose activity change, negative = inhibition, hits mostly inhibitors | 150,000 tested, 4.3% active | AID 894; note: potency is the fitted concentration of half-maximal effect
Target sequence (P15428 whole entry, looked up): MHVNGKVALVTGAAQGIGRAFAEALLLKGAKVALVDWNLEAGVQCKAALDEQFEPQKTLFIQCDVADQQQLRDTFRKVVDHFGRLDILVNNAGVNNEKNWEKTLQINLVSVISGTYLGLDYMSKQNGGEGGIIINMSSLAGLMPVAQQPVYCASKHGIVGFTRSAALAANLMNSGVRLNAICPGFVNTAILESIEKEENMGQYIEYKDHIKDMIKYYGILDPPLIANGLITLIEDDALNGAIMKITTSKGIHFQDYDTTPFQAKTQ
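NADH formation kinetics: reaction with 30 uM PGE2 and 1 mM NAD+ (final), 20 nM enzyme, Tris-HCl pH 8 with Tween 20, after 15 min compound preincubation at room temperature. Fluorescence change, last versus first of five reads.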
IMPase Li cell: IMPase inhibition in cells with lithium potentiation. CHO-M1 cells, IP1 TR-FRET (IP-One), carbachol + lithium. Potency, µM (doses to about 59.4 µM), inactives show at the top dose activity, negative = IMPase inhibition, most hits filed as inhibitors. 210,000 tested, 0.35% active; active = well fitted curve in the direction sought with a large enough effect; inconclusive = small, poorly fitted or top-dose-only effect, or another doubt; inactive = no such curve, though single readings can be large; an effect the other way counts as inactive or inconclusive;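 note: IP1 builds up when IMPase is blocked and the TR-FRET signal falls; potency is the fitted concentration of half-maximal effect; plate controls were basal vehicle for no effect and high inhibitor control for full effect; nearly all actives have a fitted effect of over 50% in size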
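Concentration–response in CHO-M1 cells, lithium-potentiated; 30 min at 37C. IP1 detected by competitive TR-FRET after 10 min lysis at RT. Hill-fitted AC50.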
Starred values were filed as active, the others as inactive; ? = inconclusive; . = not tested or not shown; [ ] = remark or other dose. Unless noted, calls come from the whole dose curve; as a rule, active = well fitted inhibition curve with a large enough effect (not every such curve was filed as active); inconclusive = small, poorly fitted or top-dose-only effect, or another doubt; inactive = no such curve, though single readings can be large or run the other way. Unless noted, % is set by controls: 0 for no effect and ±100 for the full control effect.

SMILES	ALDH1A1 block	IMPase cell inh	12-hLO inh	PNC inhibitor	HPGD inh	IMPase Li cell
NNc1nc2ccc(F)cc2s1	?	.	?	24.1	-12.8%	1.7%
COC(=O)C1CCN(C(=O)COc2cc3sc(C)nc3c3sccc23)CC1	11.2µM*	1.1	0.5%	73.7	-1.6%	37.6%[38.3 µM]
Cc1ccc(Nc2nc(-c3sc(NC(=O)c4cccc(Cl)c4)nc3C)cs2)cc1	15.8µM*	-3.7	-7.8%	-13.9	-21.0%	7.0%[38.3 µM]
O=C(CNc1ccc(Cl)cc1)c1ccc(Br)cc1	10µM*	.	.	.	.	1.7%
Cn1c(SCC(=O)N2CCCC2)nc2ccccc21	?	.	.	.	.	-2.8%
COc1ccc(-c2cccc(-c3cc(=O)oc4ccc(C(C)(C)C)cc34)c2)cc1	-7.2%	.	0.9%[0.00818 µM]	.	-9.3%	7.9%
Cc1ccc(-c2nnc(Nc3ccc(Cl)cc3)c3ccccc23)cc1S(=O)(=O)N1CCOCC1	.	-11.3	.	.	.	.
CC(C)CCN1C(=O)c2ccc(-c3nc4ccccc4c(=O)o3)cc2C1=O	7.08µM*	?	7.4%	10.5	?	-21.9%[38.3 µM]
CCN(CC)CCCNC(=O)c1ccc(-n2c(=O)c(=O)[nH]c3ccccc32)cc1	0.3%	.	2.9%	.	-2.9%	.
CC(C)(C)N(NC(=O)OCc1ccccc1)C(=O)c1ccccc1Cl	2.0%	.	-4.1%	-16.8	-4.1%	3.0%
Cn1c(SCC(=O)Nc2cccnc2)nnc1-c1ccccc1F	-9.4%	.	.	.	.	7.8%
CCOC(=O)c1c(NC(=O)/C=C/c2ccc(OCC)cc2)sc(C(C)=O)c1C	.	-6.1	.	.	.	.
Cc1ccc(/C=C/C(=O)N2CCN(Cc3ccccc3)CC2)o1	8.91µM*	.	2.1%	20.6	-25.9%	1.6%
COc1ccc(CNc2ccnc(-c3ccccc3CN(C)C)n2)c(OC)c1	0.3%	.	.	.	.	13.7%
COc1ccc(CCNC(=O)CSc2nc3[nH]ncc3c(=O)n2-c2ccc(C)c(Cl)c2)cc1OC	7.94µM*	.	.	.	.	0.5%
Nc1cc(C(Cl)=C(Cl)Cl)c(S(N)(=O)=O)cc1S(N)(=O)=O	9.2%[20.9 µM]	5.5[20.6 µM]	1.4%	.	-13.4%	6.0%
Cc1ccc(N/N=C/c2c(O)cc(C)oc2=O)cc1	?	?	?	-26.4	-4.7%	38.2%[38.3 µM]
CC(=O)N1CCC(N(CCN2CCOCC2)C(=S)Nc2ccccc2C)CC1	7.0%	.	-2.7%	-111.8*	-2.7%	-6.3%
COCCNC(=O)C1=C(N)C(C(=O)Nc2ccc(C)c(S(=O)(=O)N3CCCCC3)c2)SC1=Nc1ccc(C)cc1C (configuration not stated)	0.794µM*	7.4	0.4%	0.4	?	28.2%[38.3 µM]
CC(=O)c1sc(NC(=O)c2ccc(F)c(F)c2)nc1C	5.4%	-7.7	2.2%	-2.0	-6.0%	3.0%[38.3 µM]
CCOC(=O)CSc1c(-c2ccccc2)c2cc(Cl)ccc2[nH]c1=O	?	-8.9	2.1%	-16.6	17.8µM*	4.1%
CC(C)(C)OC(=O)N1CCC(c2cc(-c3cccs3)n[nH]2)CC1	0.8%	.	.	.	.	8.1%
c1ccc(Cn2nnnc2C(c2cccs2)N2CCCCCC2)cc1 (configuration not stated)	14.1µM*	4.9	-8.3%	15.2	4.3%	7.6%
CCOc1ccc(-n2c(C)nc3cc(C(=O)NCc4ccco4)ccc32)cc1	?	2.0	-6.1%	64.7	8.91µM*	-3.1%[38.3 µM]
O=C(N=Nc1c(O)n(Cc2ccccc2)c2ccccc12)c1cc2ccccc2cc1O	18.0%	.	-2.1%	3.1	-17.5%	4.9%
SMILES	ALDH1A1 block	IMPase cell inh	12-hLO inh	PNC inhibitor	HPGD inh	IMPase Li cell
COc1ccc(C2CC(c3c(O)cc(C)oc3=O)=NCCS2)c(OC)c1 (configuration not stated)	?	4.6	-21.3%	-113.7*	15.8µM*	-7.4%[38.3 µM]
Nc1c[n+](N2CCOCC2)no1	-9.7%	2.1	-8.3%	.	-19.5%	12.1%
CCN(CC)CCN1C(=O)C(O)=C(C(=O)c2cccs2)C1c1ccccn1 (configuration not stated)	17.8µM*	8.2	0.4%	16.0	-24.0%	-10.0%[38.3 µM]
CCOC(=O)C1(C(=O)O)NC(=O)CC1c1ccccc1 (configuration not stated)	-8.3%	2.6	1.3%	-95.2*	-8.3%	6.1%[38.3 µM]
Oc1ccc(N2CCN(c3ncnc4sc5c(c34)CCC5)CC2)cc1	?	11.4	?	?	-18.9%	14.9%[38.3 µM]
CCc1nc(SCC(=O)Nc2nc3c(s2)CCCC3)c2ccccc2n1	-1.7%	?	-2.8%	-7.6	-8.9%	10µM*
Cc1ccc(S(=O)(=O)c2cc3cc(Br)ccc3oc2=O)cc1	-1.0%	?	0.1%	97.6	-12.7%	1.3%
CC(C)c1ccc(-c2nnc(N)s2)cc1	2.2%	.	2.2%	4.4	35.5µM*	-0.6%
CCCc1[nH]n(-c2nc3ccccc3s2)c(=O)c1C=NCC(C)C	12.6µM*	5.7	25.0%	0.4	-16.5%	53.7%[38.3 µM]
CCOC(=O)C1=C(CSc2nc(C)cc(C)c2C#N)OC(N)=C(C#N)C1c1cccs1 (configuration not stated)	14.1µM*	3.0	-15.0%	?	-18.8%	0.9%[38.3 µM]
COCCN(C(=O)c1ccco1)c1nnc(-c2ccc(F)cc2)s1	?	.	.	.	.	7.3%
O=C1Nc2ccccc2N=C(c2ccccc2)C1N1CCOCC1 (configuration not stated)	22.4µM*	-1.8	-3.2%	?	-10.6%	-9.7%[38.3 µM]
Cc1cc2cc(CN(Cc3ccc4c(c3)OCO4)Cc3nnnn3C3CCCC3)c(=O)[nH]c2cc1C	22.4µM*	0.9	-6.1%	39.0	-26.3%	19.1%[38.3 µM]
CCOC(=O)c1sc(NC(=O)CSc2ccccn2)c(C#N)c1C	25.1µM*	6.0	-6.4%	18.4	0.7%	-7.9%[38.3 µM]
CCN(CC)S(=O)(=O)c1ccc(NC(=O)CSc2nnc(-c3ccc(F)cc3)o2)cc1	-4.6%	-3.4	-26.8%	-106.7*	-2.4%	22.6%[38.3 µM]
COC(=O)C/C=C\[C@H](C)[C@@H](OC)c1ccccc1Br	-4.3%[13.5 µM]	.	.	.	.	.
COc1ccc(OCCCCn2c(-c3ccc(Cl)cc3)nc3ccccc3c2=O)cc1	.	12.8	.	.	.	.
CCCCS(=O)(=O)Nc1ccc(Cc2ccncc2)cc1	12.1%	3.3	-1.5%	-15.7	15.8µM*	26.0%[38.3 µM]
Cc1ccsc1C(=O)Nc1ccc2c(c1)OCCO2	0.1%	-2.1	-0.1%	-17.5	31.6µM*	5.7%
CN1C=CC=C/C1=C1\SC(=S)N(c2ccccc2)C1=O	11.2µM*	11.0	3.4%	19.5	-12.2%	16.1%[38.3 µM]
O=C(c1cccc(F)c1)N1CCC2(CC1)CN(c1ncccn1)C2	?	.	0.4%	.	?	0.6%
